Assay results: PubChem BioAssay AID1159580 (chemical genetic matrix, 2015)
Values joined by “and” are separate entries in the source; they are usually repeats but may differ in a detail not shown here. Equal entries are not always repeated. The whole screen tested about 5,500 compounds, of which about 2,000 (36%) were called active. About 18% were inconclusive and are not listed. Cut-off read from the data, not from the text of the source: active = normalized growth mostly below about 0.91 (no sharp cut-off); inconclusive = no clear call, values can overlap the other calls; inactive = mostly above about 0.92. Some of the results follow.

Assay: chemical genetic growth profiling, strain panel (AID 1159580);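 note: tested at 20 µM; growth read once vehicle control cultures reached saturation at 30 °C; 1 = growth at the plate median or of vehicle wells; lower values mean less growth of the strain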
Details: S. cerevisiae deletion strains, growth OD

Measured: normalized growth

CCOC(=O)C1=C[C@]2(CC)CCCN3CCc4c(n1c1ccccc41)[C@@H]32
inactive: locus YAL021C, strain ccr4, hits give low values 1.03 | locus YAL026C, strain drs2, hits give low values 1.02 | locus YAL030W, strain snc1, hits give low values 1.03 | locus YBL061C, strain skt5, hits give low values 1.02 | locus YBR009C, strain hhf1, hits give low values 1.02 | locus YBR021W, strain FUR4, hits give low values 1.02 | locus YBR023C, strain chs3, hits give low values 1.03 | locus YBR171W, strain sec66, hits give low values 1.02 | locus YBR229C, strain ROT2, hits give low values 0.957 | locus YBR231C, strain swc5, hits give low values 1.02 | locus YBR279W, strain paf1, hits give low values 1.01 | locus YCL011C, strain gbp2, hits give low values 1.03 | locus YCL016C, strain dcc1, hits give low values 1.02 | locus YCL029C, strain bik1, hits give low values 0.974 | locus YCL061C, strain MRC1, hits give low values 1.02 | locus YCL069W, strain vba3, hits give low values 1.02 | locus YCR088W, strain abp1, hits give low values 1.02 | locus YDL005C, strain med2, hits give low values 1.02 | locus YDL035C, strain GPR1, hits give low values 0.977 | locus YDL040C, strain nat1, hits give low values 1.03 | locus YDL074C, strain BRE1, hits give low values 0.928 | locus YDL101C, strain DUN1, hits give low values 0.957 | locus YDL134C, strain PPH21, hits give low values 0.998 | locus YDL185W, strain tfp1, hits give low values 0.985 | locus YDL192W, strain arf1, hits give low values 0.975 | locus YDR001C, strain nth1, hits give low values 1.03 | locus YDR069C, strain doa4, hits give low values 1.05 | locus YDR101C, strain arx1, hits give low values 0.969 | locus YDR137W, strain rgp1, hits give low values 0.967 | locus YDR150W, strain NUM1, hits give low values 0.984 | locus YDR159W, strain sac3, hits give low values 1.02 | locus YDR162C, strain NBP2, hits give low values 0.937 | locus YDR195W, strain ref2 1.07 | locus YDR297W, strain sur2, hits give low values 1.02 | locus YDR318W, strain mcm21, hits give low values 0.969 | locus YDR334W, strain swr1, hits give low values 1.03 | locus YDR335W, strain msn5, hits give low values 1.01 | locus YDR388W, hits give low values 0.97 | locus YDR392W, strain spt3, hits give low values 0.979 | locus YDR502C, strain sam2, hits give low values 0.947 | locus YEL003W, strain gim4, hits give low values 1.02 | locus YEL037C, strain rad23, hits give low values 1.01 | locus YEL061C, strain CIN8 (second series), hits give low values 1.04 | locus YEL061C, strain CIN8, hits give low values 0.979 | locus YER015W, strain faa2, hits give low values 1.03 | locus YER016W, strain bim1, hits give low values 1.01 | locus YER110C, hits give low values 0.975 | locus YER111C, strain swi4, hits give low values 1.02 | locus YER155C, strain BEM2 (second series), hits give low values 0.992 | locus YER155C, strain BEM2, hits give low values 1.01 | locus YER167W, strain BCK2, hits give low values 1 | locus YFR010W, strain ubp6, hits give low values 1.03 | locus YGL078C, strain dbp3, hits give low values 0.979 | locus YGL086W, strain mad1, hits give low values 0.948 | locus YGL167C, strain pmr1, hits give low values 1.01 | locus YGL173C, strain kem1, hits give low values 1.04 | locus YGL227W, strain vid30, hits give low values 1.03 | locus YGL240W, strain doc1, hits give low values 1.03 | locus YGL248W, strain PDE1, hits give low values 0.954 | locus YGL253W, strain hxk2, hits give low values 1.03 | locus YGR135W, strain pre9, hits give low values 1 | locus YGR252W, strain gcn5, hits give low values 1.03 | locus YHR013C, strain ard1, hits give low values 1.01 | locus YHR027C, strain rpn1, hits give low values 1.03 | locus YHR030C, strain SLT2, hits give low values 0.994 and 1.01 | locus YHR079C, strain IRE1 (second series), hits give low values 0.985 | locus YHR079C, strain IRE1, hits give low values 1.03 | locus YHR094C, strain hxt1, hits give low values 0.977 | locus YHR129C, strain ARP1, hits give low values 0.987 | locus YHR142W, strain chs7, hits give low values 1.01 | locus YHR200W, strain rpn10, hits give low values 0.979 | locus YIL066C, strain RNR3, hits give low values 0.946 | locus YIL073C, strain SPO22, hits give low values 1.02 | locus YIL125W, strain kgd1, hits give low values 0.985 | locus YIR030C, strain dcg1, hits give low values 0.981 | locus YJL092W, strain hpr5, hits give low values 1.02 | locus YJL095W, strain BCK1 (second series), hits give low values 1.01 | locus YJL095W, strain BCK1, hits give low values 0.867 and 1.02 | locus YJL115W, strain asf1, hits give low values 1.05 | locus YJL129C, strain trk1, hits give low values 1.01 | locus YJL134W, strain LCB3, hits give low values 0.991 | locus YJL154C, strain vps35, hits give low values 1.01 | locus YJL164C, strain tpk1, hits give low values 1.01 | locus YJL166W, strain qcr8, hits give low values 1.02 | locus YJL168C, strain set2, hits give low values 0.979 | locus YJL187C, strain SWE1 (second series), hits give low values 0.927 | locus YJR043C, strain POL32, hits give low values 0.941 | locus YJR066W, strain TOR1, hits give low values 0.967
